What all share (test): NCI-60 one-dose screen, 48 h (100 = growth as untreated, 0 = no growth, -100 = all killed)
One experiment has as its system NCI-H23 lung. The settings on record: 10 µM unless noted.
Another experiment has as its system NCI-H226 lung. The settings on record: 10 µM unless noted.
In another experiment the test system is NCI-H322M lung. The settings on record: 10 µM unless noted.
Another experiment concerns HOP-62 NSCLC. The note with it: 10 µM unless noted.
The next experiment has as its system NCI-H460 lung. The settings on record: 10 µM unless noted.
Another experiment deals with HOP-92 NSCLC. The note with it: 10 µM.
A further experiment has as its system NCI-H522 lung. The settings on record: 10 µM unless noted.
A further experiment has as its system A549/ATCC NSCLC. The note with it: 10 µM unless noted.
In a further experiment the test system is 786-0 renal. The note with it: 10 µM unless noted.
The test system of the next experiment is COLO 205 colon. The note with it: 10 µM unless noted.
A further experiment deals with DU-145 prostate. The note with it: 10 µM unless noted.
A further experiment relates to K-562 leukemia. The note with it: 10 µM unless noted.
In the next experiment the test system is MALME-3M melanoma. The settings on record: 10 µM unless noted.
The next experiment has as its system MDA-MB-231 breast. The note with it: 10 µM unless noted.
In a further experiment the test system is RXF 393 renal. The note with it: 10 µM unless noted.
The subject of a further experiment is SF-268 CNS. The note with it: 10 µM unless noted.
The next experiment concerns SF-295 CNS. The note with it: 10 µM unless noted.
For a further experiment, the system named is SF-539 CNS. The settings on record: 10 µM unless noted.
For a further experiment, the system named is UACC-257 melanoma. The note with it: 10 µM unless noted.

From PubChem BioAssay (NCI) come the findings set out here.

Structures are written as SMILES. This is part of a sample that, as a whole, favours compounds with a hit. Of some 83,000 tested, about 20% had one in any assay.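 Single-concentration screen, 48 h exposure, 96-well plates. Endpoint: percent growth. Below 10 = active.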 A number with no mark means an inactive call. The source made the active and inactive calls.

Take `O=C(CSc1nnc(-c2ccc(Cl)cc2)n1-c1ccccc1)Nc1ccc(Br)cc1`: the growth with NCI-H23 lung was 35.9%; in the experiment on NCI-H226 lung, -27.7% (active); in the experiment on NCI-H322M lung, 0.91% (active); in the experiment on HOP-62 NSCLC, -11.9% (active); in the experiment with NCI-H460 lung it was 5.77% (active); in the experiment with HOP-92 NSCLC it was -37.7% (active). In addition, the growth was 12.1% in the experiment on NCI-H522 lung; 4.69% (active) in the experiment with A549/ATCC NSCLC; -83% (active) in the experiment with 786-0 renal; 51.9% in the experiment on COLO 205 colon; 41.2% in the experiment on DU-145 prostate; 40.5% in the experiment with K-562 leukemia. Besides, the growth was -3.16% (active) in the experiment on MALME-3M melanoma; -29.8% (active) in the experiment with MDA-MB-231 breast; -31.6% (active) in the experiment on RXF 393 renal; 42.2% in the experiment on SF-268 CNS; -34.3% (active) in the experiment with SF-295 CNS; -66.7% (active) in the experiment with SF-539 CNS. Further, in the experiment with UACC-257 melanoma, the growth was 50.3%.

For `O=S(=O)(NCCCNc1nccc(-c2[nH]c(-c3ccccc3)nc2-c2ccc(Cl)c(O)c2)n1)c1cccc(F)c1`, the growth is 65.5% with NCI-H23 lung; 62.8% in the experiment on NCI-H226 lung; 87.9% with NCI-H322M lung; 75.2% in the experiment with HOP-62 NSCLC; 55.2% with NCI-H460 lung; 85.5% in the experiment with HOP-92 NSCLC. For the same molecule, the growth in the experiment on NCI-H522 lung was 54.2%; in the experiment on A549/ATCC NSCLC, 65.2%; in the experiment with 786-0 renal it was 100%; with COLO 205 colon, 87.9%; with DU-145 prostate it was 66.1%; with K-562 leukemia it was 35.3%. Also, the growth in the experiment on MALME-3M melanoma was 2.24% (active); in the experiment with MDA-MB-231 breast it was 60.2%; with RXF 393 renal, 34.1%; in the experiment with SF-268 CNS, 74.3%; in the experiment with SF-295 CNS, 47.4%; in the experiment on SF-539 CNS, 94.1%. Moreover, the growth in the experiment on UACC-257 melanoma was 25.6%.

For the molecule `O=C(Nc1ccc(F)c(F)c1)c1cc(-c2ccc(F)cc2F)ccc1O`, the growth with NCI-H23 lung was -9.76% (active); in the experiment on NCI-H226 lung, 3.67% (active); in the experiment with NCI-H322M lung it was 3.88% (active); with HOP-62 NSCLC it was 19%; with NCI-H460 lung, 2.98% (active); with HOP-92 NSCLC, -19% (active). Also, the growth was -1.71% (active) in the experiment on NCI-H522 lung; 8.98% (active) with A549/ATCC NSCLC; 9.53% (active) in the experiment with 786-0 renal; 82.1% with COLO 205 colon; 18.5% in the experiment with DU-145 prostate; 12.2% in the experiment with K-562 leukemia. In addition, the growth was -13.9% (active) with MALME-3M melanoma; 4.13% (active) in the experiment with MDA-MB-231 breast; -28.1% (active) in the experiment with RXF 393 renal; 16.3% with SF-268 CNS; -23.4% (active) in the experiment with SF-295 CNS; 12.5% with SF-539 CNS. In addition, in the experiment on UACC-257 melanoma, the growth was -9.01% (active).

`COc1cccc(O)c1/C=C(/C)c1ccc2c(OC)cccc2[o+]1`: the growth in the experiment with NCI-H23 lung was 103%; in the experiment on NCI-H226 lung, 105%; with NCI-H322M lung, 103%; in the experiment with HOP-62 NSCLC, 92.5%; in the experiment on NCI-H460 lung it was 109%; in the experiment with HOP-92 NSCLC it was 104%. The growth in the experiment on NCI-H522 lung was 98.5%; in the experiment on A549/ATCC NSCLC, 107%; in the experiment with 786-0 renal, 101%; with COLO 205 colon, 117%; with DU-145 prostate it was 111%; in the experiment with K-562 leukemia, 95.6%. Moreover, the growth in the experiment on MALME-3M melanoma is 96.8%; with MDA-MB-231 breast, 101%; in the experiment with SF-268 CNS, 100%; in the experiment with SF-295 CNS it was 99.1%; in the experiment with SF-539 CNS, 93.2%; with UACC-257 melanoma it was 118%.

On to `CCCCCc1ccc(S(=O)(=O)Nc2cccc(-c3csc(NC(=O)CN4CCN(CCO)CC4)n3)c2)cc1`, for which the growth in the experiment with NCI-H23 lung is 84.7%; in the experiment on NCI-H226 lung, 92.3%; in the experiment on NCI-H322M lung, 98.6%; in the experiment on HOP-62 NSCLC, 92.9%; in the experiment on NCI-H460 lung, 44.4%; with HOP-92 NSCLC it was 59.5%. Further, the growth in the experiment on NCI-H522 lung is 89.1%; in the experiment on A549/ATCC NSCLC, 78.9%; with 786-0 renal, 71.1%; with COLO 205 colon it was 59.2%; in the experiment with DU-145 prostate, 86.5%; with K-562 leukemia, 19.6%. The growth in the experiment with MALME-3M melanoma is 32.3%; in the experiment with MDA-MB-231 breast, 76.7%; with SF-268 CNS, 76.8%; in the experiment on SF-295 CNS, 77%; with SF-539 CNS, 83.6%; in the experiment on UACC-257 melanoma, 85.4%.

For `C#Cc1nc(C(=O)NCCC(=O)Nc2ccc(NC(=O)c3ccc(/C=C/C(=O)c4nccn4C)cc3)cc2)cs1`, the growth with NCI-H23 lung was 33.1%; in the experiment on NCI-H226 lung, 74.9%; in the experiment with NCI-H322M lung, 62.2%; in the experiment with HOP-62 NSCLC, 24.1%; in the experiment with NCI-H460 lung, 33.9%; in the experiment with HOP-92 NSCLC, 120%. In addition, the growth in the experiment with NCI-H522 lung is 14.9%; in the experiment with A549/ATCC NSCLC, 55.8%; in the experiment on 786-0 renal, -59.8% (active); in the experiment with COLO 205 colon, 56.1%; in the experiment on DU-145 prostate, 21.1%; with K-562 leukemia it was 8.97% (active). Further, the growth is 6.41% (active) in the experiment on MALME-3M melanoma; 5.11% (active) in the experiment on MDA-MB-231 breast; 45.8% in the experiment on RXF 393 renal; 33.4% with SF-268 CNS; 55.6% in the experiment with SF-295 CNS; -89.4% (active) with SF-539 CNS. Also, the growth with UACC-257 melanoma is 78.5%.

In the case of `CC1=CC(=O)C2=C(C)CC(OC(=O)CCc3ccccc3)[C@@H]3[C@H](OC(=O)[C@@H]3C)[C@@H]12` (stereo not given in full), the growth was 95.4% with NCI-H23 lung; 97.9% with NCI-H226 lung; 96.8% in the experiment on NCI-H322M lung; 102% in the experiment on HOP-62 NSCLC; 103% in the experiment on NCI-H460 lung; 92.6% with HOP-92 NSCLC. For the same molecule, the growth with NCI-H522 lung was 77.4%; with A549/ATCC NSCLC, 89%; in the experiment on 786-0 renal, 92.6%; in the experiment with COLO 205 colon it was 95.2%; in the experiment on DU-145 prostate, 101%; with K-562 leukemia, 84.2%. Besides, the growth in the experiment with MALME-3M melanoma was 113%; with MDA-MB-231 breast it was 96.8%; in the experiment on RXF 393 renal it was 122%; in the experiment on SF-268 CNS, 98.8%; in the experiment with SF-295 CNS it was 90.7%; in the experiment on SF-539 CNS, 94.1%. Moreover, the growth in the experiment on UACC-257 melanoma was 91.6%.

As for `CS(=O)(=O)c1ncc(-c2ccccc2)cn1`, the growth was 96% in the experiment on NCI-H23 lung; 101% with NCI-H226 lung; 91.2% with NCI-H322M lung; 100% in the experiment with HOP-62 NSCLC; 108% in the experiment with NCI-H460 lung; 104% in the experiment with HOP-92 NSCLC. In addition, the growth is 86.4% in the experiment on NCI-H522 lung; 94.2% with A549/ATCC NSCLC; 109% with 786-0 renal; 108% with COLO 205 colon; 104% in the experiment with DU-145 prostate; 93.3% in the experiment with K-562 leukemia. In addition, the growth in the experiment with MALME-3M melanoma was 104%; with MDA-MB-231 breast, 99.8%; with RXF 393 renal, 106%; in the experiment with SF-268 CNS, 101%; with SF-295 CNS, 107%; in the experiment on SF-539 CNS it was 94.4%. The growth in the experiment with UACC-257 melanoma was 89.7%.
